Eight molecules from PubChem BioAssay (Tox21) can be followed below.

Inconclusive results are not listed. Active and inactive are the calls of the source. Unless noted, calls follow the shape of the full dose curve.

Assay [1] can be described thus: Nuclear factor erythroid 2-related factor 2/antioxidant responsive element (Nrf2/ARE) small molecule agonists: qHTS cell viability counter screen in human keratinocytes (AID 1919968; active = well fitted curve in the direction sought with a large enough effect in the repeat runs; an effect the other way counts as inactive or inconclusive; also: nearly all actives have a fitted effect of over 55% in size). Summed up: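 Parallel cytotoxicity read: KeratinoSens HaCaT cells, compound treatment 23 h, viability by CellTiter-Fluor fluorescence 1 h post-reagent.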
On the technique in general: qHTS replaces the single test concentration by a dilution series.

A short description of assay [2]: Nuclear factor erythroid 2-related factor 2/antioxidant responsive element (Nrf2/ARE) small molecule agonists: luciferase reporter gene qHTS assay in human keratinocytes (AID 1919969; also: nearly all actives have a fitted effect of over 35% in size). (In a reporter assay the amount or activity of a reporter protein is the signal.)
For assay [3], the target named is Gonadotropin-releasing hormone receptor (Homo sapiens) (UniProt P30968). The assay is described as follows: Human gonadotropin-releasing hormone receptor (GnRHR) small molecule agonists, calcium flux assay in GnRHR-HEK293 cells (AID 1920063). Also: nearly all actives have a fitted effect of over 35% in size. In outline: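 Calcium flux, agonist mode, human GnRHR stably integrated in HEK293; dye 1 h at 37 C before compound; Ex/Em=480/540 kinetic read, 3 min; 15 concentrations, triplicate.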
Chain of Gonadotropin-releasing hormone receptor (Homo sapiens) (P30968 whole entry, looked up): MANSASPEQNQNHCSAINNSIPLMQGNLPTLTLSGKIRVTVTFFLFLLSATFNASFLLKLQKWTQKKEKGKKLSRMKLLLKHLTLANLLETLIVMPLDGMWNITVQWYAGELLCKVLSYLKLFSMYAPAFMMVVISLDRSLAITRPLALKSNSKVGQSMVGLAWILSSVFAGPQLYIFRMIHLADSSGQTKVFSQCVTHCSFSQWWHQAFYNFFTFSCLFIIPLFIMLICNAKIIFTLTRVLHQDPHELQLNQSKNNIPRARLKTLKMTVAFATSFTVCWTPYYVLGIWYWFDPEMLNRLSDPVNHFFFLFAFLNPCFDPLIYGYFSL

Assay [4] concerns the target KiSS-1 receptor (Homo sapiens) (UniProt Q969F8). The assay is described as follows: Human kisspeptin (KISS1R) small molecule agonists, calcium flux assay in KISS1R-HEK293 cells (AID 1920064; active = well fitted curve in the direction sought with a large enough effect in the repeat runs; an effect the other way counts as inactive or inconclusive). In outline: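 Triplicate 15-concentration series were applied to dye-loaded human KISS1R HEK293 cells, and agonist-evoked calcium fluorescence was captured for 3 min.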
(In general: A change in cytosolic calcium serves as a functional read-out for many receptors and channels.)

Assay [5] is described as follows: G protein-coupled receptor (GPCR) small molecule agonists, calcium flux assay: HEK293 wild type cell line counter screen (AID 1920065). In outline: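 Non-specific calcium responders were flagged by adding DMSO-dissolved compounds to dye-loaded cells and reading 480/540 nm fluorescence each second for 3 min; ATP served as positive control.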
Assay [6] can be described thus: p53 small molecule agonists, cell-based qHTS assay with human liver microsomes (AID 1963577). Summed up:
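p53RE-bla cells, 4,000/well, compound added after 5 h, with human liver microsomes 0.5 mg/mL and NADPH 0.5 mg/mL final; 16 h at 37 C, then LiveBLAzer 2 h RT, fluorescence.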

The nature of assay [7]: p53 small molecule agonists, cell-based qHTS assay with rat liver microsomes (AID 1963578). Summed up: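 p53RE-bla cells, 4,000/well, pre-incubated 5 h, then given compounds plus rat liver microsomes (0.5 mg/mL final) and NADPH (0.5 mg/mL final). Incubation 16 h at 37 C; beta-lactamase reporter read by LiveBLAzer fluorescence after 2 h at room temperature.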
The nature of assay [8]: p53 small molecule agonists, cell-based qHTS assay with human liver microsomes: qHTS cell viability counter screen (AID 1963579). Also: nearly all actives have a fitted effect of over 45% in size. Summed up:
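p53RE-bla cells, 4,000/well, dosed 5 hours after plating, with human liver microsomes (0.5 mg/mL final) plus NADPH (0.5 mg/mL final), 16 hours at 37 C. Viability read as CellTiter-Glo luminescence after 30 min at room temperature.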

A short description of assay [9]: p53 small molecule agonists, cell-based qHTS assay with rat liver microsomes: qHTS cell viability counter screen (AID 1963580). Also: nearly all actives have a fitted effect of over 45% in size. Summed up: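 Cytotoxicity counter screen: intracellular ATP read by CellTiter-Glo luminescence in the p53 reporter wells. HCT-116 p53RE-bla cells were treated for 16 h at 37 C alongside rat liver microsomes and NADPH, each 0.5 mg/mL final.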

Assay [10] is described as follows: p53 small molecule agonists, cell-based qHTS assay: qHTS cell viability counter screen (AID 1963581). Also: nearly all actives have a fitted effect of over 45% in size. Summed up:
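Multiplexed with the reporter read, a CellTiter-Glo step (30 min, room temperature) gauges ATP-based viability of HCT-116 p53RE-bla cells after 16 h compound incubation at 37 C.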

Assay [11] is described as follows: p53 small molecule agonists, cell-based qHTS assay (AID 1963582; active = well fitted activation curve with a large enough effect in the signal ratio in the repeat runs, not every such curve was filed as active; the % refers to the signal ratio). In outline:
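Beta-lactamase reporter cells (p53RE-bla) treated with compounds for 16 h at 37 C; FRET substrate, 2 h, room temperature; fluorescence intensity.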

Assay [12] deals with 5-hydroxytryptamine receptor 2A (Homo sapiens) (UniProt P28223). The assay is described as follows: 5-hydroxytryptamine receptor 2A (HTR2A) small molecule antagonists, cell-based qHTS assay (AID 1963586). Also: nearly all actives have a fitted effect of over 45% in size. Also: potency is read from the fitted curve at half-maximal effect. Summed up: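 CHO cells stably expressing human HTR2A were plated for 18 h at 37 C, then loaded with calcium dye for 1 h. Compounds were preincubated 5 min at room temperature before DOI (4 nM solution) was added. Kinetic fluorescence was read for 3 min.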
Chain of 5-hydroxytryptamine receptor 2A (Homo sapiens) (P28223 whole entry, looked up): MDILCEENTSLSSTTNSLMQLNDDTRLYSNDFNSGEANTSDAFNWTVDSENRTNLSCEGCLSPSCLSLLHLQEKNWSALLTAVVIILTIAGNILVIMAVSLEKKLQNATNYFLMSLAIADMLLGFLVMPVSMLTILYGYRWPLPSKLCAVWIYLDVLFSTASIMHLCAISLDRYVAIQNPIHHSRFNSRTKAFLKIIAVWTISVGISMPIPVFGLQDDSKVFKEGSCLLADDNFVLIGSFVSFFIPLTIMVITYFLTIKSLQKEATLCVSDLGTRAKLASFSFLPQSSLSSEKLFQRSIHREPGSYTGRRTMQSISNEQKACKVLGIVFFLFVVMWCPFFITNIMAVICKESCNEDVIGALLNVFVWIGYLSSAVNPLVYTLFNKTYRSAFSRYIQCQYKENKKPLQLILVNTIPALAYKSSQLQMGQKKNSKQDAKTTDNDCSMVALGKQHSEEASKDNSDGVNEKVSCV

The target is the same in assay [13]. Description: 5-hydroxytryptamine receptor 2A (HTR2A) small molecule agonists, cell-based qHTS assay (AID 1963587). Also: nearly all actives have a fitted effect of over 30% in size. Also: potency is read from the fitted curve at half-maximal effect. Summed up: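 Kinetic calcium-flux fluorescence (2 min, 1 sec intervals) after compound addition in agonist mode. HTR2A-CHO cells were cultured 18 h, then dye-loaded 1 h at 37 C.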
The target of assay [14] is Muscarinic acetylcholine receptor M1 (Homo sapiens) (UniProt P11229). The assay is described as follows: Cholinergic receptor muscarinic 1 (CHRM1) small molecule antagonists, cell-based qHTS assay (AID 1963588). Also: nearly all actives have a fitted effect of over 40% in size. In outline: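 Compounds were tested at 15 concentrations in three independent runs. Dye-loaded CHRM1-CHO cells were exposed 5 min at room temperature before stimulation by acetylcholine added at 50nM. Intracellular calcium was read kinetically on FDSS for 3 min.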
Chain of Muscarinic acetylcholine receptor M1 (Homo sapiens) (P11229 whole entry, looked up): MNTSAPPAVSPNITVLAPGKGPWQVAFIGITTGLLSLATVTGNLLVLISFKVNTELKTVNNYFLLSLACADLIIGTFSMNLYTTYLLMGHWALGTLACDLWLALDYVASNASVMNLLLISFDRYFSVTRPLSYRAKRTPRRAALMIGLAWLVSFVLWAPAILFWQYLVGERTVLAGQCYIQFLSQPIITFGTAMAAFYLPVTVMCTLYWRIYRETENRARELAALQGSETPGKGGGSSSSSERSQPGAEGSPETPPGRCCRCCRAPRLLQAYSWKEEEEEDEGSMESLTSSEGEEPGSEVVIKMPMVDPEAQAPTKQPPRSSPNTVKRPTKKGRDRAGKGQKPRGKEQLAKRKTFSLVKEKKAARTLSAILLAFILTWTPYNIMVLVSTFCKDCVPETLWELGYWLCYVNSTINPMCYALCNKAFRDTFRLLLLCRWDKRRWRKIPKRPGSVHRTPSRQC

Assay [15] has the same target. The assay is described as follows: Cholinergic receptor muscarinic 1 (CHRM1) small molecule agonists, cell-based qHTS assay (AID 1963589). Also: nearly all actives have a fitted effect of over 35% in size. In outline:
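qHTS, 15-point titration, 3 independent runs: compounds pin-transferred onto dye-loaded CHRM1-CHO cells (human M1), calcium fluorescence followed every second to detect agonism.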

The nature of assay [16]: cAMP Responsive Elements (CRE) small molecule agonists, cell-based qHTS assay (AID 1963590). Summed up:
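Quantitative HTS for CRE agonists: HEK 293T CRE-bla cells, overnight plating, 3 h compound incubation at 37 C/5% CO2, then 2 h room-temperature LiveBLAzer B/G FRET substrate loading.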

Assay [17] is described as follows: cAMP Responsive Elements (CRE) small molecule antagonists, cell-based qHTS assay (AID 1963591; active = well fitted inhibition curve with a large enough effect in the signal ratio in the repeat runs, not every such curve was filed as active; the % refers to the signal ratio). Summed up: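 Fluorescence intensity from cleaved LiveBLAzer B/G substrate (2 h, room temperature) quantified CRE-bla activity in HEK 293T cells exposed 3 h to compound with 0.25 uM final NKH477.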
The target of assay [18] is Beta-2 adrenergic receptor (Homo sapiens) (UniProt P07550). Description: Adrenergic beta2 receptor (ADRB2) small molecule antagonists, cell-based qHTS assay (AID 1963592). Also: series mostly up to about 92 µM; nearly all actives have a fitted effect of over 50% in size. Summed up: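 Assay format: CHO-ADRB2 cells, 18-20hr seeding at 37C/5% CO2, then compound plus 1nM isoproterenol agonist mix for 0.5hr RT. Homogeneous time-resolved fluorescence cAMP detection after 1hr, expressed as 665/615 nm ratio.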
Chain of Beta-2 adrenergic receptor (Homo sapiens) (P07550 whole entry, looked up): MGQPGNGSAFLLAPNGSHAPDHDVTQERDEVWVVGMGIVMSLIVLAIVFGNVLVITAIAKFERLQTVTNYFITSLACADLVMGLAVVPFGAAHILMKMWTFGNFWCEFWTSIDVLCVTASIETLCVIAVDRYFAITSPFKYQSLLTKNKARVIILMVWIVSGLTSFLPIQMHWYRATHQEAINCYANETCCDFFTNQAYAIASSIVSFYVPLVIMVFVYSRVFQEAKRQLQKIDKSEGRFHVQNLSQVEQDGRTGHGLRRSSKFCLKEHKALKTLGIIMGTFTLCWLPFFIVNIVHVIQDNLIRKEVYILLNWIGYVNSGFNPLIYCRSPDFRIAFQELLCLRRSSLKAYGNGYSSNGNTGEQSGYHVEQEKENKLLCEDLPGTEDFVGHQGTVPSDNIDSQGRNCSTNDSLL

In assay [19] the target is D(2) dopamine receptor (Homo sapiens) (UniProt P14416). Description: Dopamine D2 receptor (DRD2) small molecule agonists, cell-based qHTS assay (AID 1963594). Also: nearly all actives have a fitted effect of over 35% in size. Also: potency is read from the fitted curve at half-maximal effect. In outline:
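cAMP accumulation in DRD2-HEK293 cells measured by HTRF after 1 h detection; compounds added 10 min before NKH477 (200nM […]) forskolin-analogue stimulation, 30 min at room temperature, with Ro20-1724 present at 0.1 mM final.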

The target is the same in assay [20]. Description: Dopamine D2 receptor (DRD2) small molecule antagonists, cell-based qHTS assay (AID 1963595; active = well fitted inhibition curve with a large enough effect in the signal ratio in the repeat runs, with a control signal flat; the % refers to the signal ratio). In outline: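 Antagonism was scored as restored cAMP in HEK293-DRD2 cells. These cells were stimulated with 200 nM NKH477 and 12 nM quinpirole for 30 min at room temperature, in the presence of 0.1 mM Ro20-1724.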

Chain of KiSS-1 receptor (Homo sapiens) (Q969F8 whole entry, looked up): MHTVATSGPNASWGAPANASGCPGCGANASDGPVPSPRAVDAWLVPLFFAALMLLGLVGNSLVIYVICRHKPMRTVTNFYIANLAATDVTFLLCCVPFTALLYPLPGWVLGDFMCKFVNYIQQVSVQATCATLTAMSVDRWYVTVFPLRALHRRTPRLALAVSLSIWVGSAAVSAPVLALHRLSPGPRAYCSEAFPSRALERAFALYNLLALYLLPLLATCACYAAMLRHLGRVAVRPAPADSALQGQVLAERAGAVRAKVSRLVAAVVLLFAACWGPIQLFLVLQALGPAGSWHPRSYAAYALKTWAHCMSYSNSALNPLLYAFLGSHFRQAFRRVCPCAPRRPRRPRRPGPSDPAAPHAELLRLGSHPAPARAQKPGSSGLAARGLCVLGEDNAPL
Chain of D(2) dopamine receptor (Homo sapiens) (P14416 whole entry, looked up): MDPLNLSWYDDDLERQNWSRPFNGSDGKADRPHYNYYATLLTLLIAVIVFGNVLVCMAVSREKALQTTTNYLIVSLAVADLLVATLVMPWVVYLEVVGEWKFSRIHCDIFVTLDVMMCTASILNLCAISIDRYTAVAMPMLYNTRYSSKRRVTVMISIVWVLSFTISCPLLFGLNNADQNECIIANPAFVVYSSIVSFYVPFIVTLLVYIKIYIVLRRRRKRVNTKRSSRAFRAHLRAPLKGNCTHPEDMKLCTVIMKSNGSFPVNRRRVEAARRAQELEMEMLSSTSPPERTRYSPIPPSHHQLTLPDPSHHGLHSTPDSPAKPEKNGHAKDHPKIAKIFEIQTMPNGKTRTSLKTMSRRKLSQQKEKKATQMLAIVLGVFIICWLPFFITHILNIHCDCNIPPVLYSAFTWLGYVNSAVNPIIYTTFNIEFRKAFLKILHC

For `O=C1NC(=O)[C@@]2(CCOc3ccc(F)cc32)N1`, the Potency result in assay [1], in [2], in assay [3], in assay [4], in assay [5] and in assay [6] was “inactive” in each case. Further, the Potency entry in assay [7], in assay [8], in [9], in assay [10], in assay [11] and in assay [14] was “inactive” throughout. Also, the Potency entry in [15], in [16], in assay [17], in assay [18] and in [20] was “inactive” each time. In addition, the Potency in assay [12] is 818 nM (active); in assay [13] it was 3010 nM (active); in assay [19], 110 nM (active).

As for `CCOCCOCCOCCO`, the Potency result in [1], in assay [2], in [3], in assay [4], in [5] and in [6] was “inactive” each time. Besides, the Potency entry in [7], in [8], in [9], in [10], in [11] and in assay [12] was “inactive” throughout. Also, the Potency result in assay [13], in assay [14], in assay [15], in assay [16], in assay [17] and in [18] was “inactive” throughout. Besides, the Potency entry in assay [19] and in [20] was “inactive” throughout.

As for `CCOC=C(C(=O)OCC)C(=O)OCC`, the Potency result in assay [1], in assay [2], in assay [3], in assay [4], in [5] and in assay [6] was “inactive” throughout. For the same molecule, the Potency result in assay [7], in assay [8], in assay [9], in assay [10], in assay [11] and in assay [12] was “inactive” throughout. Moreover, the Potency entry in [13], in [14], in assay [15], in assay [16], in assay [17] and in [18] was “inactive” in each case. For the same molecule, the Potency result in assay [19] and in [20] was “inactive” in each case.

Consider `COc1cc(S(N)(=O)=O)cc(C(=O)O)c1OC`, for which the Potency result in [1], in [2], in assay [3], in assay [4], in [5] and in [6] was “inactive” each time. Further, the Potency result in assay [7], in assay [8], in assay [9], in assay [10], in assay [11] and in assay [12] was “inactive” in each case. Moreover, the Potency entry in assay [13], in [14], in assay [15], in [16], in assay [17] and in assay [18] was “inactive” throughout. Besides, the Potency result in assay [20] is “inactive”.

For `O=C(O)CNc1ccccc1`, the Potency result in assay [1], in assay [2], in assay [3], in assay [4], in [5] and in [6] was “inactive” throughout. Besides, the Potency result in assay [7], in [8], in [9], in assay [10], in assay [11] and in assay [12] was “inactive” in each case. For the same molecule, the Potency entry in [13], in assay [14], in assay [15], in assay [16], in assay [17] and in [19] was “inactive” in each case. Moreover, the Potency entry in [20] is “inactive”.

Take `CCOCCC(=O)OCC`: the Potency entry in assay [1], in assay [2], in assay [3], in assay [4], in assay [5] and in assay [6] was “inactive” each time. In addition, the Potency entry in assay [7], in assay [8], in [9], in assay [10], in [11] and in assay [12] was “inactive” in each case. The Potency entry in assay [13], in [14], in assay [15], in [16], in assay [17] and in assay [18] was “inactive” throughout. For the same molecule, the Potency result in assay [19] and in [20] was “inactive” each time.

On to `Fc1c(F)c(F)c(Br)c(F)c1F`, for which the Potency entry in [1], in assay [2], in assay [3], in [4], in assay [5] and in [6] was “inactive” each time. Also, the Potency result in [7], in [8], in [9], in assay [10], in assay [11] and in [12] was “inactive” throughout. The Potency result in assay [13], in assay [14], in [15], in assay [16], in assay [17] and in assay [18] was “inactive” in each case. Also, in assay [20], the Potency result is “inactive”.

Take `CCN1CCc2nc(N)oc2CC1`: the Potency result in [1], in assay [2], in assay [3], in assay [4], in assay [5] and in assay [6] was “inactive” in each case. The Potency result in assay [7], in assay [8], in assay [9], in assay [10], in [11] and in [12] was “inactive” throughout. For the same molecule, the Potency result in assay [13], in assay [14], in [15], in assay [16], in assay [17] and in assay [18] was “inactive” throughout. In addition, in assay [20], the Potency entry was “inactive”.
